BAZ2B inh = inhibitors of human BAZ2B bromodomain; 360,000 tested, 4.4% active; Potency, µM (doses to about 114 µM), for the others: at the highest dose activity change, negative = inhibition, actives largely listed as inhibitors; Q9UIF8; AlphaScreen BAZ2B-H3K14Ac peptide displacement; further: potency means the concentration at half of the fitted maximal effect; on the % scale 0 is the no-effect control and ±100 the full control effect; nearly all actives have a fitted effect of over 60% in size
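AlphaScreen displacement: compounds (up to 110uM) incubated 30 min at room temperature with a preformed 50 nM BAZ2B/50 nM biotinylated H3K14Ac peptide complex in PBS pH 7.4 with Tween-20. Donor and acceptor beads at 10 ug/mL final added, 20 min light-protected before reading.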
TDP1 block = TDP1 (human) enzyme inhibition. recombinant TDP1, AlphaScreen DNA substrate cleavage. Potency, µM (highest dose often 130 µM), for inactives: top-dose activity change, negative = inhibition, hits mostly inhibitors. 350,000 tested, 0.28% active. AID 485290; further: potency means the concentration at half of the fitted maximal effect; on the % scale 0 is the no-effect control and ±100 the full control effect; nearly all actives have a fitted effect of over 40% in size
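Recombinant E. coli-expressed Tdp1 (1 nM) preincubated with compound 15 min at RT, then 5'-biotin/3'-phosphotyrosine-FITC DNA substrate (15 nM) added for 5 min. AlphaScreen beads (10 ug/ml) added, 10 min RT; tyrosine-FITC cleavage read as signal loss.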
HP1b binding inh = HP1-beta chromodomain-methylated histone interaction inhibition. P83916. AlphaScreen HP1-beta / biotin-H3K9me3 peptide binding. Potency, µM (doses to about 114 µM), for inactives: at the highest dose activity change, negative = inhibition, most hits filed as inhibitors. 390,000 tested, 0.56% active; further: potency means the concentration at half of the fitted maximal effect; nearly all actives have a fitted effect of over 70% in size
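Compound inhibition of the preformed complex between 50 nM HP1-beta and 50 nM biotinylated H3K9me3 peptide was read by AlphaScreen. Buffer was PBS pH 7.4 with 0.01% Tween-20. Incubations ran 30 min at room temperature, with 10 ug/mL donor/acceptor beads.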
JMJD2A Tudor = JMJD2A Tudor domain (human) inhibition | O75164 | AlphaScreen JMJD2A-Tudor / H3K4me3 peptide binding | Potency, µM (titrated, usually from 114 µM), without a hit: at the top dose activity change, negative = inhibition, most hits filed as inhibitors | 390,000 tested, 4.4% active | AID 504339; further: potency means the concentration at half of the fitted maximal effect; on the % scale 0 is the no-effect control and ±100 the full control effect; nearly all actives have a fitted effect of over 50% in size
Six1-Eya2 inh = blocks human Six1 binding to Eya2; Q15475+O00167; AlphaScreen GST-Six1/His-Eya2 binding, biochemical; hits give low values; activity change, % (no concentration beside the values); 360,000 tested, 0.56% active; AID 651725; in the data active means activity change below about -65%; inconclusive means mostly about -30% to -63%; further: on the % scale 0 is the no-effect control and ±100 the full control effect
Target sequence (O00167 whole entry, looked up): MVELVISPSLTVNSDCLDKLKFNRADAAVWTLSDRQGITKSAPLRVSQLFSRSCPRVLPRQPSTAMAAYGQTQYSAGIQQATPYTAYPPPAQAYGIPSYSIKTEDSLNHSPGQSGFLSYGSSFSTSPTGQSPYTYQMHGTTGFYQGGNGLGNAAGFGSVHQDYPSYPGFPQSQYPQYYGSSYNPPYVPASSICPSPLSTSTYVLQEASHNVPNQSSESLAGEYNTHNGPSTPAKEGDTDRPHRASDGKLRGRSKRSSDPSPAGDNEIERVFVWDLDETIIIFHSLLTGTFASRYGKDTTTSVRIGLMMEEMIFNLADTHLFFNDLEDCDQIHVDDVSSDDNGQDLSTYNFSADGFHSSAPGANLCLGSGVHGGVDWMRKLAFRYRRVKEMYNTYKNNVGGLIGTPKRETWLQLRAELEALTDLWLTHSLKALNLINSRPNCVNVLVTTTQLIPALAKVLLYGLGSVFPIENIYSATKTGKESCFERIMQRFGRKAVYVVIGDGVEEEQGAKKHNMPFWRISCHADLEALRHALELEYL
Target sequence (Q15475 whole entry, looked up): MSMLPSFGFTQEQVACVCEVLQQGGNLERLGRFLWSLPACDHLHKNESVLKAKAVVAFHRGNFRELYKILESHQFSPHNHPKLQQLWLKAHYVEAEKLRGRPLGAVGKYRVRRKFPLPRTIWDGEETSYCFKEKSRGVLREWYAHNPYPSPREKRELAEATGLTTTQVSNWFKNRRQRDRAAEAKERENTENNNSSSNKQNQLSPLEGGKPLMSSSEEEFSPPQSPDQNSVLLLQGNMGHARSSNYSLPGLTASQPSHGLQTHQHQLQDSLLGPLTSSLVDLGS
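GST-Six1 + His-Eya2 (5X stock: 250/500 nM); Tris pH 8.0, 300 mM NaCl, 0.05% BSA, 0.02% Tween 20; GSH donor/Ni acceptor beads; 1 h 37 °C dark; AlphaScreen readout.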
CtBP-E1A inh = inhibitors of CtBP/E1A interaction | 340,000 tested, 0.49% active | AlphaScreen GST-E1A/His-CtBP binding, 1536-well; hits give low values | activity change, % (no concentration beside the values); in the data active means activity change below about -65%; inconclusive means mostly about -30% to -63%; further: on the % scale 0 is the no-effect control and ±100 the full control effect
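AlphaScreen with 125 nM GST-E1A and 125 nM His-CtBP (5X stocks) in Tris pH 8.0, 300 mM NaCl, BSA, Tween 20, TCEP. Compounds preincubated 2 h at 37 deg C, then glutathione donor/nickel acceptor beads added for 1 h at 37 deg C in dark.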
The depositor's hits bear a star; ? = inconclusive; . = no result shown; ! = not active in a repeat; [ ] = remark or other dose. The list is not random: actives were taken first. Their share in the collection is about 5.3%. Unless noted, the call rests on the fitted dose curve; in most records, active means well fitted inhibition curve with a large enough effect; inconclusive means small, poorly fitted or top-dose-only effect; inactive means no such curve, though single readings can be large or run the other way.

SMILES	BAZ2B inh	TDP1 block	HP1b binding inh	JMJD2A Tudor	Six1-Eya2 inh	CtBP-E1A inh
O=C(O)CCc1ccc(-c2ccc(Br)cc2)o1	-35.8%	6.8%	-36.1%	56.2µM*	6.5	0.0
Cn1c(Cc2ccccc2)n[nH]c1=S	4.6%	-5.6%	35.6%	28.2µM*	4.3	-4.8
Nc1nc2ncc(C(=O)c3cc(Cl)cc(Cl)c3O)cc2s1	-26.9%	8.6%	?	?	?	-72.2*
Cc1ccc(C(=O)Nc2nc(-c3ccco3)c(-c3ccco3)s2)o1	20µM*	-0.3%	50.1µM*	?	-29.4	-11.3
COc1ccc(C(=O)c2c(N)c(C(=O)Nc3ccccc3Cl)c3ccccn23)cc1	1.8%	0.0%	19.8%	-3.7%	.	.
CCOc1cc(/C=C2/C(=N)N3C(=NC2=O)SN=C3S(C)(=O)=O)ccc1OC(=O)c1ccco1	50.1µM*	1.4%	4.9%	?	2.4	?
CCCCCOc1ccc(NC(=O)C(=O)NCCCn2ccnc2)cc1	-6.9%	-1.0%	18.5%	-27.2%	-2.9	1.2
CC1(C)O[C@H]2C[C@@H]3[C@H]4CCC5=CC(=O)C=C[C@]5(C)[C@@]4(F)[C@@H](O)C[C@]3(C)[C@]2(C(=O)CO)O1	.	11.2%	.	.	.	.
COC(=O)c1ccc(Cl)cc1NC(=O)N(Cc1ccc(OC)cc1)C1CCN(C(C)=O)CC1	?	3.7%	10.7%	-35.0%	.	.
COc1ccc(-c2nc(S(=O)(=O)c3ccccc3)c(N3CCOCC3)o2)cc1	-29.2%	9.1%	-1.4%	79.4µM*	0.7	-12.9
Fc1ccccc1OCCCN1CCOCC1	?	-7.1%	?	4.47µM*	0.6	10.3
CC1CCN(c2nn3c(=O)c(C(=O)NC(C)C)cnc3s2)CC1	2.7%	2.6%	19.7%	-1.3%	.	.
CCOC(=O)c1ccc(NC(=O)CSc2nc(C)cc(=O)[nH]2)cc1	50.1µM*	-12.0%	?	44.7µM*	-8.6	-0.5
N=C1/C(=C/c2ccc(-c3cccc(C(=O)O)c3)o2)C(=O)N=C2SC(CC(=O)N3CCOCC3)=NN12	25.1µM*	8.91µM*	?	20µM*	?	-16.0
CCCN(C(=O)Cc1nc(N)n[nH]1)C1(C(=O)Nc2ccccc2C)CCCCC1	44.7µM*	3.4%	20.4%	?	-24.1	-30.0
CC(c1n[nH]c(=S)n1-c1ccccc1)N1CCCCC1 (stereo not drawn)	-21.0%	1.2%	47.3%	7.08µM*	-0.2	6.3
Cc1csc(NC(=O)c2cccn2C)n1	?	1.9%	-8.4%	-32.5%	-6.9	-13.4
O=C(/C=C/c1ccc(O)c(O)c1)O[C@@H]1C[C@](O)(C(=O)O)C[C@@H](O)[C@H]1O	-2.5%	.	32.6%	17.8µM*!	6.1	-12.7
COc1ccc(CCNC(=S)Nc2cc(C)cc(C)c2)cc1	-37.9%	5.7%	-10.9%	-27.9%	-14.9	-1.5
O=C(NCCOC(=O)C1COc2ccccc2O1)C1COc2ccccc2O1 (stereo not drawn)	-1.3%	0.0%	32.6%	-3.7%	0.5	7.2
C[C@H](NC(=O)c1ccccc1)C(=O)Nc1nc(-c2ccccn2)cs1	14.1µM*	5.0%	35.7%	79.4µM*	-84.0*	-81.1*
COc1cc(/C=N/NC(=Nc2ccc(C)cc2)c2nc3ccccc3s2)ccc1O	44.7µM*	8.1%	0.0%	?	-5.3	-7.8
COc1cccc(NC(=O)C2CCCN(c3ncnc4onc(-c5ccc(F)cc5)c34)C2)c1 (stereo not drawn)	6.8%[57.1 µM]	-2.1%	34.0%	-7.4%	.	.
CC1CCN(c2nc3ccccc3nc2C(F)(F)F)CC1	73.8%	-5.3%	150.4%	92.9%	.	.
CCN(Cc1ccccc1)Cc1c(O)ccc2c(=O)c(-c3ccccc3Cl)c(C(F)(F)F)oc12	1.7%	.	2.7%	0.3%	.	.
SMILES	BAZ2B inh	TDP1 block	HP1b binding inh	JMJD2A Tudor	Six1-Eya2 inh	CtBP-E1A inh
O=C(CN1CCOCC1)Nc1ccc(Cl)c(Cl)c1	-35.0%	.	?	28.2µM*	-1.1	4.6
Cc1ccc2nc(NCc3ccccc3)c(C=NCc3cccnc3)c(=O)n2c1	-23.0%	-1.9%	35.3%	-1.4%	-5.0	1.0
C(#Cc1ccccc1)CN1CCN(c2ccccn2)CC1	50.1µM*	0.0%	0.8%	?	-4.5	3.6
C/C(=N\Nc1ccc(Cl)c(C(=O)O)c1)c1ccc(Br)s1	?	.	?	28.2µM*	-18.8	-8.1
c1c[nH]c(CN2CCN(Cc3ncc[nH]3)CC2)n1	.	.	23.1%	14.1µM*	-25.1	-5.1
COc1ccc(C2CC(c3ccccc3)Oc3c(C)ccc(C(C)C)c32)cc1 (stereo not drawn)	.	-2.6%	31.0%	-11.0%	.	.
COc1ccc(N2CCCC2)c(NC(=O)c2ccc([N+](=O)[O-])o2)c1	14.1µM*	19.3%	35.5µM*	28.2µM*	?	-24.1
Cc1cccc(-c2c3c(=O)n(C)c(=O)n(C)c3c3cnc4ccccc4n23)c1	3.3%	1.1%	50.9%	1.0%	.	.
CC(C)(C)c1ccccc1OCCOCCN1CCCCCC1	-38.3%	0.0%	16.3%	-12.8%	-1.8	-1.8
O=C(OCc1ccccc1)N1CCC2CC1c1cc(N3CCCCC3)ccc12 (stereo not drawn)	.	.	?	28.2µM*	?	?
Cc1ccc(CN2CCC(C(=O)NCCC(C)C)CC2)o1	?	-1.0%	?	44.7µM*	-11.1	-12.5
COc1cccc(CNC(=O)CSc2n[nH]c(-c3ccccc3Cl)n2)c1	1.8%	2.7%	23.7%[57 µM]	-9.1%	.	.
O=C1C=C(O)c2[nH]c(=O)ccc2C1=O	.	.	-9.8%	10µM*	-17.9	4.9
CSc1nc(C)cc(Nc2cccc(C(=O)O)c2)n1	-24.1%	1.6%	47.4%	-18.5%	.	.
CC1CCC(N2CCN(c3ccc([N+](=O)[O-])cc3)CC2)CC1 (stereo not drawn)	-36.3%	5.4%	?	?	1.3	0.0
CCOc1ccc(C2CC(=O)Nc3c2c(=O)[nH]c2ncnn32)cc1 (stereo not drawn)	-12.0%	1.9%	9.9%	-14.9%	.	.
O=C(Nc1cc(=O)[nH]c2ncnn12)c1ccc(Cl)cc1Cl	-1.9%	5.9%	15.9%	79.4µM*	1.0	-6.1
COc1ccc(/C=C/C(=O)Oc2cc(C)[nH]c(=O)c2[N+](=O)[O-])cc1OC	3.9%	0.0%	13.5%	31.6µM*	2.9	-9.8
O=C(Nc1cccc(-c2nn3c(=O)cc(N4CCNCC4)nc3s2)c1)c1ccncc1	.	.	.	-27.2%	.	.
Cc1cccc(Cn2cc3c(=O)n(CC(=O)Nc4cccc(C)c4C)nc-3c3cc(F)ccc32)c1	-3.8%	0.0%	24.2%	-11.0%	.	.
O=C(CN1C(=O)CCc2cc(S(=O)(=O)N3CCOCC3)ccc21)Nc1cccc(Cl)c1	-7.2%	6.2%	13.2%	-17.9%	.	.
Cc1cc2c(s1)c1cnn(Cc3ccc4ccccc4c3)c(=O)c1n2C	.	.	.	-19.2%	.	.
C=CCn1c(NCc2ccc(N(C)C)cc2)nc2ccccc21	44.7µM*	11.6%	?	?	-22.2	-20.2
O=C(N/N=C/C1CCCCC1)c1ccccn1	?	3.4%	73.4%	-17.3%	-18.9	-19.0

Bioassay records from PubChem.
